# “And” between values parts separate entries of the source, which are not always exact repeats. Equal entries are not always repeated. Results filed as inconclusive are left out. A call without a number means that no potency is given here. A number with no mark means an inactive call. The source made the active and inactive calls. Calls follow the shape of the dose curve; as a rule, active = well fitted curve in the direction sought with a large enough effect; inconclusive = small, poorly fitted or top-dose-only effect, or another doubt; inactive = no such curve, though single readings can be large; an effect the other way counts as inactive or inconclusive.
# What was measured:
# [1] = test system: KB-3-1; assay: Cytotoxic Profiling of Annotated Libraries Using Quantitative High-Throughput Screening (AID 1296008); details: Five cell lines viability, CellTiter-Glo ATP luminescence, 48-72 h; max response: hits give low values; also: nearly all actives have a fitted effect of over 60% in size
# Procedure, shortened: (§1)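 Cytotoxicity was measured as CellTiter-Glo ATP luminescence, read after 10 min at room temperature. Compound treatment of the cells lasted 48 or 72 hr at 37 degrees Celsius in a qHTS format.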
# [2] = test system: NIH3T3; assay: as above; details: Five cell lines viability, CellTiter-Glo ATP luminescence, 48-72 h; max response: hits give low values
# Procedure, shortened: as §1
# [3] = test system: HACAT; assay: qHTS assay to identify novel small-molecules to repurpose for Merkel cell carcinoma treatment (AID 1296009); details: MCC and control cell lines, CellTiter-Glo viability, 72 h; at 44.8 µM (top of the series) unless noted; also: nearly all actives have a fitted effect of over 60% in size; also: potency is read from the fitted curve at half-maximal effect
# Procedure, shortened: (§2)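 Cell viability measured by CellTiter-Glo following 72 hr compound treatment at 37 degree celsius, with NPC and MIPE libraries tested in 8- and 11-point concentration series.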
# [4] = test system: MCC-13; assay: as above; details: MCC and control cell lines, CellTiter-Glo viability, 72 h; series mostly up to 46 µM
# Procedure, shortened: as §2
# [5] = test system: MCC-26; assay: as above; details: MCC and control cell lines, CellTiter-Glo viability, 72 h; series mostly up to 46 µM
# Procedure, shortened: as §2
# [6] = test system: MKL-1; assay: as above; details: MCC and control cell lines, CellTiter-Glo viability, 72 h; series mostly up to 46 µM
# Procedure, shortened: as §2
# [7] = test system: MKL-2; assay: as above; details: MCC and control cell lines, CellTiter-Glo viability, 72 h; series mostly up to 46 µM
# Procedure, shortened: as §2
# [8] = test system: UISO; assay: as above; details: MCC and control cell lines, CellTiter-Glo viability, 72 h; series mostly up to 46 µM
# Procedure, shortened: as §2
# [9] = test system: WaGa; assay: as above; details: MCC and control cell lines, CellTiter-Glo viability, 72 h; series mostly up to 46 µM
# Procedure, shortened: as §2
# [10] = test system: C33A; assay: Primary qHTS to identify gynecologic anti-cancer compounds using libraries of approved drugs and bioactive compounds (AID 1345084); details: Gynecologic cancer cell panel viability, ATPlite luminescence, 48 h; series mostly up to 57.5 µM; also: nearly all actives have a fitted effect of over 55% in size
# Procedure, shortened: (§3)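 ATP-based viability (ATPlite), 1,000 cells/well, 16 h pre-incubation, 48 h compound at 37 C, 5% CO2, 15 min RT before read.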
# [11] = test system: CAOV3; assay: as above; details: Gynecologic cancer cell panel viability, ATPlite luminescence, 48 h; series mostly up to 57.5 µM
# Procedure, shortened: as §3
# [12] = test system: CASKI; assay: as above; details: Gynecologic cancer cell panel viability, ATPlite luminescence, 48 h; series mostly up to 57.5 µM
# Procedure, shortened: as §3
# [13] = test system: Es-2; assay: as above; details: Gynecologic cancer cell panel viability, ATPlite luminescence, 48 h; series mostly up to 57.5 µM
# Procedure, shortened: as §3
# [14] = test system: HeLa; assay: as above; details: Gynecologic cancer cell panel viability, ATPlite luminescence, 48 h; series mostly up to 57.5 µM
# Procedure, shortened: as §3
# [15] = test system: Hek293T; assay: as above; details: Gynecologic cancer cell panel viability, ATPlite luminescence, 48 h, control line for the selectivity index; series mostly up to 57.5 µM
# Procedure, shortened: as §3
# [16] = test system: JEG-3; assay: as above; details: Gynecologic cancer cell panel viability, ATPlite luminescence, 48 h; series mostly up to 57.5 µM
# Procedure, shortened: as §3
# [17] = test system: OV90; assay: as above; details: Gynecologic cancer cell panel viability, ATPlite luminescence, 48 h; series mostly up to 57.5 µM
# Procedure, shortened: as §3
# [18] = test system: NIH3T3; assay: qHTS assay to identify novel small-molecules to repurpose for Merkel cell carcinoma treatment (AID 1296009); details: MCC and control cell lines, CellTiter-Glo viability, 72 h; at 44.8 µM (top of the series) unless noted; also: nearly all actives have a fitted effect of over 60% in size; also: potency is read from the fitted curve at half-maximal effect
# Procedure, shortened: as §2
# [19] = test system: HEK293T; assay: as above; details: MCC and control cell lines, CellTiter-Glo viability, 72 h; at 44.8 µM (top of the series) unless noted
# Procedure, shortened: as §2
# [20] = test system: CRL-7250; assay: as above; details: MCC and control cell lines, CellTiter-Glo viability, 72 h; at 44.8 µM (top of the series) unless noted
# Procedure, shortened: as §2
smiles,measurement,setting,value
NC1=NC(=O)C(c2ccccc2)O1 (configuration not stated),max response,[1],4.09%
same,max response,[2],3.43%
same,outcome,[3],inactive
same,outcome,[4],inactive
same,Potency,[5],inactive
same,Potency,[6],inactive
same,Potency,[7],inactive
same,Potency,[8],inactive
same,Potency,[9],inactive
same,Potency,[10],inactive
same,outcome,[11],inactive
same,outcome,[12],inactive
same,Potency,[13],inactive
same,Potency,[14],inactive
same,outcome,[15],inactive
same,outcome,[16],inactive
same,Potency,[17],inactive
CN1CCC(O)(c2ccc(F)cc2)C(C(=O)c2ccc(F)cc2)C1 (configuration not stated),max response,[1],8.12%
same,max response,[2],2.95%
same,outcome,[3],inactive
same,outcome,[4],inactive
same,Potency,[6],inactive
same,Potency,[8],inactive
same,Potency,[9],inactive
same,Potency,[10],inactive
same,outcome,[11],inactive
same,outcome,[12],inactive
same,Potency,[13],inactive
same,Potency,[14],inactive
same,outcome,[15],inactive
same,outcome,[16],inactive
same,Potency,[17],inactive
C=C(C)[C@H]1CN[C@H](C(=O)O)[C@H]1CC(=O)O,max response,[1],4.34%
same,outcome,[2],inactive
same,outcome,[3],inactive
same,outcome,[4],inactive
same,Potency,[6],inactive
same,Potency,[7],inactive
same,outcome,[18],inactive
same,Potency,[8],inactive
same,Potency,[9],inactive
same,Potency,[10],inactive
same,outcome,[11],inactive
same,outcome,[12],inactive
same,Potency,[13],inactive
same,Potency,[14],inactive
same,outcome,[15],inactive
same,outcome,[16],inactive
same,Potency,[17],inactive
O=c1[nH]oc2c1CCNC2,max response,[1],-7.07%
same,max response,[2],-9.67%
same,outcome,[3],inactive
same,outcome,[4],inactive
same,Potency,[5],inactive
same,Potency,[6],inactive
same,Potency,[7],inactive
same,Potency,[8],inactive
same,Potency,[9],inactive
same,Potency,[10],inactive
same,outcome,[11],inactive
same,outcome,[12],inactive
same,Potency,[13],inactive
same,Potency,[14],inactive
same,outcome,[15],inactive
same,outcome,[16],inactive
same,Potency,[17],inactive
CN1CC[C@]23c4c5ccc(O)c4O[C@H]2[C@@H](O)C=C[C@H]3[C@H]1C5,max response,[1],-4.72%
same,max response,[2],-4.09%
same,outcome,[3],inactive [at 92 µM]
same,outcome,[4],inactive
same,Potency,[10],inactive
same,outcome,[11],inactive
same,outcome,[12],inactive
same,Potency,[13],inactive
same,Potency,[14],inactive
same,outcome,[15],inactive
same,outcome,[16],inactive
same,Potency,[17],inactive
CC(C)c1cccc(C(C)C)c1O,max response,[1],9.44%
same,max response,[2],0.687%
same,outcome,[3],inactive
same,outcome,[19],inactive
same,outcome,[4],inactive
same,Potency,[5],inactive
same,Potency,[6],inactive
same,Potency,[7],inactive
same,Potency,[8],inactive
same,Potency,[9],inactive
same,Potency,[10],inactive
same,outcome,[11],inactive
same,outcome,[12],inactive
same,Potency,[13],inactive
same,Potency,[14],inactive
same,outcome,[15],inactive
same,outcome,[16],inactive
same,Potency,[17],inactive
CCN(CC)C(=O)[C@@H]1C=C2c3cccc4[nH]cc(c34)C[C@H]2N(C)C1,max response,[1],1.43% and -14.9%
same,outcome,[4],inactive
same,Potency,[5],inactive
same,Potency,[10],inactive
same,outcome,[11],inactive
same,outcome,[12],inactive
same,Potency,[13],inactive
same,Potency,[14],inactive
same,outcome,[15],inactive
same,outcome,[16],inactive
COC1CC(=C(c2cccs2)c2cccs2)C[N+](C)(C)C1 (configuration not stated),max response,[1],0.141%
same,max response,[2],0.648%
same,outcome,[4],inactive
same,Potency,[5],inactive
same,Potency,[6],21.1 µM (active)
same,Potency,[7],7.5 µM (active)
same,Potency,[9],11.9 µM (active)
same,Potency,[10],inactive
same,outcome,[11],inactive
same,Potency,[13],inactive
same,outcome,[15],inactive
same,outcome,[16],inactive
same,Potency,[17],inactive
CCC1(c2ccccc2)C(=O)N(COC)C(=O)N(COC)C1=O,max response,[1],-3.81%
same,outcome,[2],inactive
same,outcome,[4],inactive
same,Potency,[5],inactive
same,Potency,[6],inactive
same,Potency,[7],inactive
same,outcome,[18],inactive
same,Potency,[8],inactive
same,Potency,[9],inactive
same,Potency,[10],inactive
same,outcome,[11],inactive
same,outcome,[12],inactive
same,Potency,[13],inactive
same,Potency,[14],inactive
same,outcome,[15],inactive
same,outcome,[16],inactive
same,Potency,[17],inactive
CC(=O)C1CCOC1=O (configuration not stated),outcome,[2],inactive
same,outcome,[20],inactive
same,outcome,[3],inactive
same,outcome,[19],inactive
same,outcome,[4],inactive
same,Potency,[5],inactive
same,Potency,[6],inactive
same,Potency,[7],inactive
same,outcome,[18],inactive
same,Potency,[8],inactive
same,Potency,[9],inactive
same,Potency,[10],inactive
same,outcome,[11],inactive
same,outcome,[12],inactive
same,Potency,[13],inactive
same,Potency,[14],inactive
same,outcome,[15],inactive
same,outcome,[16],inactive
same,Potency,[17],inactive
COP(=S)(OC)SCN1C(=O)c2ccccc2C1=O,max response,[1],6.87%
same,outcome,[3],inactive
same,outcome,[4],inactive
same,Potency,[7],11.9 µM (active)
same,Potency,[10],inactive
same,outcome,[11],inactive
same,outcome,[12],inactive
same,Potency,[13],inactive
same,Potency,[14],inactive
same,outcome,[15],inactive
same,outcome,[16],inactive
same,Potency,[17],inactive
CC(C)(N)Cc1ccccc1Cl,max response,[2],-1.53%
same,outcome,[20],inactive
same,outcome,[3],inactive
same,outcome,[19],inactive
same,outcome,[4],inactive
same,Potency,[6],inactive
same,Potency,[7],inactive
same,Potency,[8],inactive
same,Potency,[9],inactive
same,Potency,[10],inactive
same,outcome,[11],inactive
same,outcome,[12],inactive
same,Potency,[13],inactive
same,Potency,[14],inactive
same,outcome,[15],inactive
same,outcome,[16],inactive
same,Potency,[17],inactive
C[C@]12CCC(=O)C=C1CC[C@@H]1[C@@H]2CC[C@]2(C)C(=O)CC[C@@H]12,max response,[1],-6.1%
same,max response,[2],-1.13%
same,outcome,[4],inactive
same,Potency,[5],inactive
same,Potency,[6],inactive
same,Potency,[7],inactive
same,Potency,[10],inactive
same,outcome,[11],inactive
same,outcome,[12],inactive
same,Potency,[13],inactive
same,outcome,[15],inactive
same,outcome,[16],inactive
same,Potency,[17],inactive

# — PubChem BioAssay (NCATS)
